Test results published in PubChem BioAssay (NCI).
Compounds without any hit were thinned out: in the full panel of roughly 83,000, 20% have a hit.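 Percent growth is the endpoint: 0 to 100 indicates growth inhibition (40 means 60% inhibition), 0 means no net growth, and negative values indicate cell death.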 Active and inactive are the calls of the source. Rule for the calls: active = growth percent below 10; inactive = the rest.

System: OVCAR-3 ovarian
Test: NCI-60 one-dose screen, 48 h (100 = growth as untreated, 0 = no growth, -100 = all killed)
Details: 10 µM unless noted

Q: With `Clc1ncnc2nc[nH]c12` as the compound, how does the growth read?
A: The growth was 98.1% (inactive).

Q: Which growth does the source give for `CN(C)c1ncnc2c1cnn2C` here?
A: Its growth is 104% (inactive).

Q: For `CC1CC(C)S(=O)(=O)C1` (stereo unspecified), which growth is on record?
A: The growth was 111% (inactive).

System: HS 578T breast
Test: as above
Details: 10 µM unless noted

Q: How did the growth turn out when `O=C(OCc1ccccc1)n1nnc2ccccc21` was run?
A: The growth was 107% (inactive).

Q: `COC1(OC)C2(Cl)C(Cl)=C(Cl)C1(Cl)C1COCC12` (stereo unspecified) was tested. Which growth did it give?
A: Its growth is 87.4% (inactive).

Q: `CCOC(=O)CO` was tested. Which growth did it give?
A: The growth was 109% (inactive).

Q: With `COc1cc(C(=O)NC(=S)NCc2ccncc2)cc(OC)c1OC` as the compound, how does the growth read?
A: Its growth is 106% (inactive).

Q: How did the growth turn out when `Nc1ncnc2c1ncn2C1OC(CO)C2OC21` (stereo unspecified) was run?
A: Its growth is 98.9% (inactive).

Q: Which growth does the source give for `CC(C)(C)[Si](C)(C)OCC1OC(n2cnc3c(N)ncnc32)CC1OS(C)(=O)=O` (stereo unspecified) here?
A: The growth was 89.8% (inactive).

Q: With `Cc1ccc(C)c(CCO)c1` as the compound, how does the growth read?
A: Its growth is 105% (inactive).

Q: `CC(=O)CSc1ncnc2nc[nH]c12` was tested. Which growth did it give?
A: The growth was 116% (inactive).

Q: Which growth does the source give for `CCOC(OCC)C(=O)c1ccccc1` here?
A: Its growth is 94.3% (inactive).

Q: Which growth does the source give for `CCCCCCCCCCCCCCCCOc1ccccc1NC(=O)CC(C)=O` here?
A: The growth was 118% (inactive).

Q: With `CC1(c2ccccc2)CO1` (stereo unspecified) as the compound, how does the growth read?
A: Its growth is 97.4% (inactive).

Q: Which growth does the source give for `Cc1ccc(C)c(CN(C)C)c1O` here?
A: Its growth is 105% (inactive).

Q: For `O=Cc1ccc(O)c(O)c1`, which growth is on record?
A: Its growth is 133% (inactive).

Q: How did the growth turn out when `C/C(=N\N=C(/C)c1cccc([N+](=O)[O-])c1)c1cccc([N+](=O)[O-])c1` was run?
A: Its growth is 78.8% (inactive).

Q: For `Cc1nc(C)c(C(=O)O)cc1C(=O)O`, which growth is on record?
A: Its growth is 124% (inactive).

Q: How did the growth turn out when `COc1ccc(-c2csc(NC(=O)Nc3nc(-c4ccc(OC)cc4)cs3)n2)cc1` was run?
A: The growth was 105% (inactive).

Q: `NC(CSSCC(N)C(=O)O)C(=O)O` (stereo unspecified) was tested. Which growth did it give?
A: Its growth is 50.3% (inactive).

Q: Which growth does the source give for `Cc1cc(Cc2ccccc2)c(O)c(Cc2ccccc2)c1` here?
A: Its growth is 106% (inactive).

Q: `NNc1ncnc2nc[nH]c12` was tested. Which growth did it give?
A: Its growth is 84.8% (inactive).

Q: `CCCOCc1cn[nH]n1` was tested. Which growth did it give?
A: Its growth is 114% (inactive).

Q: `CCN(C(=O)Nc1ccccc1Cl)c1ccccc1` was tested. Which growth did it give?
A: The growth was 102% (inactive).

Q: `Cc1ccc(O)c(N)c1` was tested. Which growth did it give?
A: The growth was 106% (inactive).

Q: `c1cc(CNCCNCc2ccncc2)ccn1` was tested. Which growth did it give?
A: Its growth is 113% (inactive).

Q: With `CC(C)Sc1ncnc2nc[nH]c12` as the compound, how does the growth read?
A: Its growth is 139% (inactive).

Q: With `NNC(=O)CCCCl` as the compound, how does the growth read?
A: The growth was 112% (inactive).

Q: For `Cc1c(Cl)cccc1NC(=S)NC(=O)c1ccccc1`, which growth is on record?
A: The growth was 109% (inactive).

Q: Which growth does the source give for `Cc1[nH]c(=S)[nH]c(=O)c1C` here?
A: Its growth is 123% (inactive).

Q: For `COc1cc(-c2ccc(NC(=O)CC(C)=O)c(OC)c2)ccc1NC(=O)CC(C)=O`, which growth is on record?
A: The growth was 117% (inactive).

Q: For `Clc1ncnc2nc[nH]c12`, which growth is on record?
A: Its growth is 98% (inactive).

Q: With `CN(C)c1ncnc2c1cnn2C` as the compound, how does the growth read?
A: Its growth is 99.1% (inactive).

Q: With `CC1CC(C)S(=O)(=O)C1` (stereo unspecified) as the compound, how does the growth read?
A: Its growth is 125% (inactive).

Q: For `Cc1cc(C(=O)NN)c(C#N)c(=O)[nH]1`, which growth is on record?
A: Its growth is 121% (inactive).

System: NCI/ADR-RES ovarian
Test: as above
Details: 10 µM unless noted

Q: For `O=C(OCc1ccccc1)n1nnc2ccccc21`, which growth is on record?
A: Its growth is 111% (inactive).

Q: With `COC1(OC)C2(Cl)C(Cl)=C(Cl)C1(Cl)C1COCC12` (stereo unspecified) as the compound, how does the growth read?
A: The growth was 110% (inactive).

Q: `CCOC(=O)CO` was tested. Which growth did it give?
A: The growth was 109% (inactive).

Q: For `COc1cc(C(=O)NC(=S)NCc2ccncc2)cc(OC)c1OC`, which growth is on record?
A: Its growth is 98.2% (inactive).

Q: For `Nc1ncnc2c1ncn2C1OC(CO)C2OC21` (stereo unspecified), which growth is on record?
A: The growth was 110% (inactive).

Q: `CC(C)(C)[Si](C)(C)OCC1OC(n2cnc3c(N)ncnc32)CC1OS(C)(=O)=O` (stereo unspecified) was tested. Which growth did it give?
A: Its growth is 103% (inactive).

Q: Which growth does the source give for `Cc1ccc(C)c(CCO)c1` here?
A: The growth was 102% (inactive).

Q: With `CC(=O)CSc1ncnc2nc[nH]c12` as the compound, how does the growth read?
A: Its growth is 101% (inactive).

Q: Which growth does the source give for `CCOC(OCC)C(=O)c1ccccc1` here?
A: Its growth is 108% (inactive).

Q: `CCCCCCCCCCCCCCCCOc1ccccc1NC(=O)CC(C)=O` was tested. Which growth did it give?
A: Its growth is 100% (inactive).

Q: For `CC1(c2ccccc2)CO1` (stereo unspecified), which growth is on record?
A: Its growth is 113% (inactive).

Q: `Cc1ccc(C)c(CN(C)C)c1O` was tested. Which growth did it give?
A: Its growth is 99.3% (inactive).

Q: With `O=Cc1ccc(O)c(O)c1` as the compound, how does the growth read?
A: The growth was 93.1% (inactive).

Q: For `C/C(=N\N=C(/C)c1cccc([N+](=O)[O-])c1)c1cccc([N+](=O)[O-])c1`, which growth is on record?
A: The growth was 93.9% (inactive).

Q: With `Cc1nc(C)c(C(=O)O)cc1C(=O)O` as the compound, how does the growth read?
A: Its growth is 107% (inactive).

Q: `CCN(CC)CCCC(C)NC(=S)N/N=C(\C)c1ccccn1` (stereo unspecified) was tested. Which growth did it give?
A: The growth was 93.7% (inactive).

Q: For `COc1ccc(-c2csc(NC(=O)Nc3nc(-c4ccc(OC)cc4)cs3)n2)cc1`, which growth is on record?
A: Its growth is 79.2% (inactive).

Q: For `NC(CSSCC(N)C(=O)O)C(=O)O` (stereo unspecified), which growth is on record?
A: Its growth is 84.8% (inactive).

Q: `Cc1cc(Cc2ccccc2)c(O)c(Cc2ccccc2)c1` was tested. Which growth did it give?
A: Its growth is 82.6% (inactive).

Q: Which growth does the source give for `NNc1ncnc2nc[nH]c12` here?
A: Its growth is 42.7% (inactive).

Q: `CCCOCc1cn[nH]n1` was tested. Which growth did it give?
A: The growth was 106% (inactive).

Q: How did the growth turn out when `CCN(C(=O)Nc1ccccc1Cl)c1ccccc1` was run?
A: Its growth is 107% (inactive).

Q: For `Cc1ccc(O)c(N)c1`, which growth is on record?
A: The growth was 107% (inactive).

Q: How did the growth turn out when `CC(C)(C)NCCC(O)c1cc(C(F)(F)F)nc2c(C(F)(F)F)cccc12` (stereo unspecified) was run?
A: The growth was 84.6% (inactive).

Q: `CC1CC2C3CCC4=CC(=O)CCC4(C)C3CCC2(C)C1(O)C(=O)CO` (stereo unspecified) was tested. Which growth did it give?
A: Its growth is 114% (inactive).

Q: With `c1cc(CNCCNCc2ccncc2)ccn1` as the compound, how does the growth read?
A: The growth was 108% (inactive).

Q: Which growth does the source give for `Cc1cc2nc(C)c(C)nc2cc1C` here?
A: The growth was 101% (inactive).

Q: With `NNC(=O)CCCCl` as the compound, how does the growth read?
A: The growth was 106% (inactive).

Q: With `COc1cccc(N=CNc2cccc(OC)c2)c1` as the compound, how does the growth read?
A: Its growth is 91.4% (inactive).

Q: For `Cc1c(Cl)cccc1NC(=S)NC(=O)c1ccccc1`, which growth is on record?
A: Its growth is 104% (inactive).

Q: For `Cc1[nH]c(=S)[nH]c(=O)c1C`, which growth is on record?
A: The growth was 105% (inactive).

Q: With `COc1cc(-c2ccc(NC(=O)CC(C)=O)c(OC)c2)ccc1NC(=O)CC(C)=O` as the compound, how does the growth read?
A: The growth was 95.2% (inactive).

Q: Which growth does the source give for `Clc1ncnc2nc[nH]c12` here?
A: The growth was 103% (inactive).

Q: For `CN(C)c1ncnc2c1cnn2C`, which growth is on record?
A: The growth was 99.9% (inactive).

Q: Which growth does the source give for `CC1CC(C)S(=O)(=O)C1` (stereo unspecified) here?
A: Its growth is 111% (inactive).

Q: `Cc1cc(C(=O)NN)c(C#N)c(=O)[nH]1` was tested. Which growth did it give?
A: Its growth is 99.1% (inactive).
